These results are taken from PubChem BioAssay.

The inhibition is the drop in the measured response relative to a control, in per cent.

The nature of assay [1]: yeast TOR pathway RPL19A-GFP modulators, primary screen, cell-based, S. cerevisiae, multiplex flow cytometry (AID 1862; in the data active means percent of DMSO control GFP below about 86%;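 further: lower values mimic rapamycin by blocking the RPL19A rise seen in DMSO cells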). Conditions: S. cerevisiae RPL19A-GFP strain, flow cytometry fluorescence, 3 h; at 10 µM; stronger effect = lower value. On the technique in general: In flow cytometry, cells or beads pass a laser one at a time.
Assay [2] is described as follows: modulators of MEP2-GFP levels in yeast, primary screen, S. cerevisiae, multiplex flow cytometry (AID 1867;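 active means GFP response, as percent of the DMSO control, above the screen-wide mean plus 3 SD, about 139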;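 further: median GFP channel fluorescence of barcode-gated MEP2-GFP cells measured by flow cytometry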). Conditions: S. cerevisiae MEP2-GFP strain, 3 h, at 10 µM, stronger effect = higher value.
Assay [3] in a line: modulators of CIT2-GFP expression in yeast, primary screen, S. cerevisiae, GFP fusion, multiplex flow cytometry (AID 1870;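 active means percent response above a set limit, the screen-wide mean plus 3 SD, cut at about 130% in these data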;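 further: barcoded CIT2-GFP strain pooled with four other GFP strains with rapamycin as positive control; median GFP fluorescence per well over plate mean of DMSO wells so 100% = DMSO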). Conditions: 3 h, at 10 µM, stronger effect = higher value.
Assay [4] is described as follows: modulators of LAP4-GFP expression in yeast, primary screen, S. cerevisiae, multiplex flow cytometry (AID 1873;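 active means GFP signal, as percent of the solvent control, above the screen mean plus 3 SD, about 149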). Conditions: 3 h, at 10 µM, stronger effect = higher value.
Assay [5] is described as follows: modulators of AGP1-GFP expression in yeast TOR pathway, primary screen, cell-based, multiplex flow cytometry, S. cerevisiae (AID 1887;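 active means GFP signal above the screen-wide mean plus 3 SD, that is over about 124.5% of the solvent control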;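 further: AGP1-GFP fusion strain of S. cerevisiae within a five-strain barcoded multiplex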). Conditions: 3 h, at 10 µM, stronger effect = higher value.
Assay [6] in a line: inhibitors of CD8+ T cell-vesicle binding, pilot screen, LFA-1/ICAM-1 modulator project, MLPCN validation set, flow cytometry (AID 2523;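 active means response below a set limit, under 55% cells CD8-positive and vesicle-bound, and CD8 cells' 90th-percentile brightness under 279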;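 on vesicle binding response: mean PE anti-B7-1 fluorescence of CD8+ cells relative to row control; 100% = QL9-loaded vesicles with DMSO vehicle in the same plate row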). Conditions: 2C mouse CD8+ T cells, at 7 µM, stronger effect = lower value; double positive events: measured here: CD8+/vesicle+ event percentage.
The target of assay [7] is Integrin beta-1 (Homo sapiens) + Integrin alpha-4 (Homo sapiens) (UniProt P13612+P05556). The assay can be described thus: inhibition of HUTS-21 binding to VLA-4, pilot screen, VLA-4 allosteric modulator project, U937 cells, HUTS-21 mAb, flow cytometry, validation set (AID 2674;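 active means inhibition above 50%, about 3 SD of the validation set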;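 further: antibody binding induced by the VLA-4 ligand LDV present at three times its Kd; 0% = LDV ligand with antibody and no compound and 100% = antibody without LDV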). Conditions: HUTS-21 LIBS mAb binding, at 6.7 µM, stronger effect = higher value.
A short description of assay [8]: superoxide lowering in aged yeast cells, pilot screen, validation compound set (AID 2706;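 active means superoxide response below 65% of plate, a cut near 3 SD across the whole screen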;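 further: yeast exposed to compound for one week at 30 degrees C before staining; 100% = mean of all compound wells on the same plate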). Conditions: S. cerevisiae aging, superoxide DHE fluorescence; at 10 µM; stronger effect = lower value.
Assay [9] addresses Beta-adrenergic receptor kinase 1 (Homo sapiens) (UniProt P25098). The assay can be described thus: GRK2 binders displacing RNA aptamer, biochemical, validation, human GRK2, bead flow cytometry (AID 488806;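 active means aptamer binding inhibition above 30%, about 3 SD of noise from non-fluorescent compounds; inactive means inhibition at or below 30%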). Conditions: bead-bound GRK2, FAM-aptamer displacement, at 10 µM, stronger effect = higher value.
Assay [10] concerns the target Beta-2 adrenergic receptor (Homo sapiens) (UniProt P07550). Nature of the assay: beta2AR agonists driving receptor internalization, pilot screen, cell-based, FAP fluorogen, flow cytometry, validation set (AID 504459;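 active means percent response above 42, roughly 3 SD of non-fluorescent test compounds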;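 further: agonist-driven loss of surface beta2AR via internalization measured by FAP dye flow cytometry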). Conditions: Am2.2-beta2AR cells, FAP surface receptor flow cytometry; at 10 µM; stronger effect = higher value.
The target in assay [11] is AP-2 complex subunit beta (Homo sapiens) (UniProt P63010). The assay can be described thus: inhibitors of arrestin peptide binding to AP2, pilot screen, biochemical, validation set, GST-AP2 beads, flow cytometry (AID 504541;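 active means inhibition above 54%, about 3 SD of non-fluorescent compounds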;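 further: AP2 carries R879A mutation and is captured from E. coli lysate; bead-bound FITC arrestin peptide fluorescence measuring arrestin peptide binding to AP2; 0% = DMSO wells and 100% = excess unlabeled arrestin peptide control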). Conditions: FITC arrestin peptide, at 10 µM, stronger effect = higher value.
The nature of assay [12]: yeast V-ATPase proton transport modulators, S. cerevisiae, pHLuorin, HTS validation (AID 504600; in the data active means response above about 15%;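 further: plate controls were DMSO for no effect and reference compound for full effect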). Conditions: S. cerevisiae pHLuorin cytosolic pH, at 10 µM, stronger effect = higher value.
For assay [13], the system named is anti-desmoglein-3 scFv antibody binding to human DSG3. The assay can be described thus: inhibitors of anti-DSG3 scFv binding to DSG3, pilot screen, biochemical, validation compound set, bead-based, flow cytometry (AID 588368;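 active means binding below the plate cutoff, the plate median minus 3 SD, with a reading above zero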;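 further: signal is the median channel fluorescence of bead-bound GFP antibody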). Conditions: Protein G beads, DSG3-Fc, scFv-GFP binding, at 10 µM, stronger effect = lower value.
For assay [14], the system named is Botulinum neurotoxin type F light chain protease (Clostridium botulinum). Nature of the assay: Botulinum neurotoxin type F light chain protease inhibition, multiplex microsphere flow cytometry, validation set (AID 588459). Conditions: multiplex microsphere protease substrate cleavage assay, at 10 µM, stronger effect = higher value.
For assay [15], the target named is Botulinum neurotoxin type A (Clostridium botulinum) (UniProt P0DPI0). The assay can be described thus: BoNT/A light chain protease inhibitors, biochemical, multiplex microsphere flow cytometry, validation set (AID 588460). Conditions: at 10 µM, stronger effect = higher value.
For assay [16], the target named is Lethal factor (Bacillus anthracis) (UniProt P15917). Nature of the assay: Lethal factor protease inhibitors, Bacillus anthracis, multiplex microsphere cleavage assay, validation set (AID 588461). Conditions: flow cytometry, at 10 µM, stronger effect = higher value.
A short description of assay [17]: inhibitors of fungal efflux pumps CDR1, CDR2, MDR1, pilot screen, validation compound set, multiplex, phenotypic (AID 588506;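 active means efflux inhibition above 0.42, the validation set average plus 4 SD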;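 further: Nile Red retained in cells so higher fluorescence means more efflux inhibition; 0 = negative control wells and 1 = enniatin B 25 µM full block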). Conditions: S. cerevisiae pump-expressing triplex, Nile Red efflux flow cytometry; at 10 µM; stronger effect = higher value.
Assay [18] concerns the target ATP-binding cassette sub-family B member 6 (Homo sapiens) (UniProt Q9NP58). The assay can be described thus: ABCB6 transporter inhibitors, pilot screen, K562-ABCB6 cells, flow cytometry, validation set (AID 588550;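 active means inhibition above the screen-wide mean plus 3 SD, about 51%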;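 further: 0% = DMSO wells and 100% = benzethonium chloride 70 µM positive control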). Conditions: K562-ABCB6 porphyrin accumulation, 1 h, at 10 µM, stronger effect = higher value.
Assay [19] can be described thus: promoters of myeloid differentiation in arrested cells, primary screen, cell-based, GFP/MAC1 double positive, flow cytometry, validation set (AID 588685;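 active means differentiation response of at least 50%, scaled between solvent and reference control, from cells with both markers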;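 further: compound exposure lasts four days before antibody staining and flow analysis; 0% = DMSO wells and 100% = 5 µM fulvestrant positive control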). Conditions: ER-HoxA9 marrow cells, stronger effect = higher value.

Inconclusive results are not listed. The source made the active and inactive calls. Unless noted, how the calls were made is not given here.

Chain of Beta-adrenergic receptor kinase 1 (Homo sapiens) (P25098 whole entry, looked up): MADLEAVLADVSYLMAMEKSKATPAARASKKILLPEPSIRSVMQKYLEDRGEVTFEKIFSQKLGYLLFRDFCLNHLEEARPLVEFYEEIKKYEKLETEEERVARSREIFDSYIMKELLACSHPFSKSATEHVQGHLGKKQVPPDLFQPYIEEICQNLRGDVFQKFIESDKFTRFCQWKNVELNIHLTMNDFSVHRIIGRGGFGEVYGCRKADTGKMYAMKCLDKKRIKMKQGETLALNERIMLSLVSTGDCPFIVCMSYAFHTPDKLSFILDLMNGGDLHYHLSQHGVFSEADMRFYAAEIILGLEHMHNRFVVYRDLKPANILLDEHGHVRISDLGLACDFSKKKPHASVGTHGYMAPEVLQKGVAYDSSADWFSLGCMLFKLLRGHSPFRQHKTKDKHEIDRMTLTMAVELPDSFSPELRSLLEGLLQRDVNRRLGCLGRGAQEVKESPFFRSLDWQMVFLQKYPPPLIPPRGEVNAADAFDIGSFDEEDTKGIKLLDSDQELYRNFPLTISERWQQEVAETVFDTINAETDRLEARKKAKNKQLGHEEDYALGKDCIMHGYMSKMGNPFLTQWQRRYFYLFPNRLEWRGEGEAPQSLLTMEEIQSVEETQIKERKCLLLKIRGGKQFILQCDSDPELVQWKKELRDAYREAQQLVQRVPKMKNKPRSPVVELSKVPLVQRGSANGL
Chain of AP-2 complex subunit beta (Homo sapiens) (P63010 whole entry, looked up, one chain of several): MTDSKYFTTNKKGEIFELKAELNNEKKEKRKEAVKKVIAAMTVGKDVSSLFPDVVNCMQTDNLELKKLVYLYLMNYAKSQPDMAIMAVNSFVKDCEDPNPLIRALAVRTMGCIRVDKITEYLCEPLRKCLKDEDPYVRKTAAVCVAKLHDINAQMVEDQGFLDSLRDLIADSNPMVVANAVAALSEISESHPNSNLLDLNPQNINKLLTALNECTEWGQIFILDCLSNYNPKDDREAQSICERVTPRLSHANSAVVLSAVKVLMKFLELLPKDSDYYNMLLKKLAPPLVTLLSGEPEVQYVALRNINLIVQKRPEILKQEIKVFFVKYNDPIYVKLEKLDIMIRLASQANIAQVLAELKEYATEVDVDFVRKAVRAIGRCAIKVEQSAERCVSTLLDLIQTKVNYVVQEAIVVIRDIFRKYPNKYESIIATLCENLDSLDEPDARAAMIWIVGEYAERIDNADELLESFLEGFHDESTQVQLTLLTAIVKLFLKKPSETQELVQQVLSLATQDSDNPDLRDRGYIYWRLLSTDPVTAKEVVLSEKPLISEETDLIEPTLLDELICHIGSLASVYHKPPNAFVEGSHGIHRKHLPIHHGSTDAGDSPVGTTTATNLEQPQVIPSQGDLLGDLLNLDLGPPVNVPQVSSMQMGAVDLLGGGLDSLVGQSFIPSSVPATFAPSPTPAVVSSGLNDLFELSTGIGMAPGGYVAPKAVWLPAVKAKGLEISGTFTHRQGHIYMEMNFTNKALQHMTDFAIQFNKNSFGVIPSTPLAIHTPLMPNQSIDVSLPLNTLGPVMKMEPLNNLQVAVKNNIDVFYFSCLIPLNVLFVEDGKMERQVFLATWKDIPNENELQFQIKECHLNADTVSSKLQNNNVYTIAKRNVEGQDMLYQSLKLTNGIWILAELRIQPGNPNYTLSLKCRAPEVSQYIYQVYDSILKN
Chain of Botulinum neurotoxin type A (Clostridium botulinum) (P0DPI0 whole entry, looked up): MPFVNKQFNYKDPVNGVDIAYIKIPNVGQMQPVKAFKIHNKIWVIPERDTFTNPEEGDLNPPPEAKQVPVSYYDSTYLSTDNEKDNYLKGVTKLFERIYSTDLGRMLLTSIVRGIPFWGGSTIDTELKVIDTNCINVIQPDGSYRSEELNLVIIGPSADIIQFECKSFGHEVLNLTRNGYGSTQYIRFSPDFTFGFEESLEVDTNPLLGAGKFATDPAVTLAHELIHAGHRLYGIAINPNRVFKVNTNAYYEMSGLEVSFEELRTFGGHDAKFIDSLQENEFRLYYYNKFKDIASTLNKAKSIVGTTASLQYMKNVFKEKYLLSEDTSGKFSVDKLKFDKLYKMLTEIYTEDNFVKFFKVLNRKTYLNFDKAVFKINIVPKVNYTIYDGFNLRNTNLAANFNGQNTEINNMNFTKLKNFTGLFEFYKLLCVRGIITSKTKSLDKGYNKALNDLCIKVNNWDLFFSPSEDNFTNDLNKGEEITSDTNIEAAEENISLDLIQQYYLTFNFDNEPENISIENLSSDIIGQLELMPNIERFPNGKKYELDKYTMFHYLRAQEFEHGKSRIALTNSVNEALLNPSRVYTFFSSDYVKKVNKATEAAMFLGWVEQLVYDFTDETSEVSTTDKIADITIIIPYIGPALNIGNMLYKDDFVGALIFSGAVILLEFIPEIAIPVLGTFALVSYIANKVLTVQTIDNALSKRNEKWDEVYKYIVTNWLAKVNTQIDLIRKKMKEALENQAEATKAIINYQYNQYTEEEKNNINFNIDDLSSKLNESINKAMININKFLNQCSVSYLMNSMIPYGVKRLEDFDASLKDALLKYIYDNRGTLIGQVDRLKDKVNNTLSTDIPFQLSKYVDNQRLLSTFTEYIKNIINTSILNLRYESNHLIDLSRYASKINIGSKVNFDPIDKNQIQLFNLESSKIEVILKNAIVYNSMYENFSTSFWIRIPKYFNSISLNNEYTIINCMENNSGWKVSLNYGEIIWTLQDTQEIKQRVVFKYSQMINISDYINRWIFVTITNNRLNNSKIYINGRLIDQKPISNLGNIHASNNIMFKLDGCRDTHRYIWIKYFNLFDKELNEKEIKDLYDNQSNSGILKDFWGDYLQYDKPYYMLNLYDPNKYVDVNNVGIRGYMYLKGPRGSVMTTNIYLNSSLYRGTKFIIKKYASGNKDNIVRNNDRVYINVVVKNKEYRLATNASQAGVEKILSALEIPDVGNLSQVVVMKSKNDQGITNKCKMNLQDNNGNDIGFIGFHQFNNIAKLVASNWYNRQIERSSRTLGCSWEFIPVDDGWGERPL
Chain of Lethal factor (Bacillus anthracis) (P15917 whole entry, looked up): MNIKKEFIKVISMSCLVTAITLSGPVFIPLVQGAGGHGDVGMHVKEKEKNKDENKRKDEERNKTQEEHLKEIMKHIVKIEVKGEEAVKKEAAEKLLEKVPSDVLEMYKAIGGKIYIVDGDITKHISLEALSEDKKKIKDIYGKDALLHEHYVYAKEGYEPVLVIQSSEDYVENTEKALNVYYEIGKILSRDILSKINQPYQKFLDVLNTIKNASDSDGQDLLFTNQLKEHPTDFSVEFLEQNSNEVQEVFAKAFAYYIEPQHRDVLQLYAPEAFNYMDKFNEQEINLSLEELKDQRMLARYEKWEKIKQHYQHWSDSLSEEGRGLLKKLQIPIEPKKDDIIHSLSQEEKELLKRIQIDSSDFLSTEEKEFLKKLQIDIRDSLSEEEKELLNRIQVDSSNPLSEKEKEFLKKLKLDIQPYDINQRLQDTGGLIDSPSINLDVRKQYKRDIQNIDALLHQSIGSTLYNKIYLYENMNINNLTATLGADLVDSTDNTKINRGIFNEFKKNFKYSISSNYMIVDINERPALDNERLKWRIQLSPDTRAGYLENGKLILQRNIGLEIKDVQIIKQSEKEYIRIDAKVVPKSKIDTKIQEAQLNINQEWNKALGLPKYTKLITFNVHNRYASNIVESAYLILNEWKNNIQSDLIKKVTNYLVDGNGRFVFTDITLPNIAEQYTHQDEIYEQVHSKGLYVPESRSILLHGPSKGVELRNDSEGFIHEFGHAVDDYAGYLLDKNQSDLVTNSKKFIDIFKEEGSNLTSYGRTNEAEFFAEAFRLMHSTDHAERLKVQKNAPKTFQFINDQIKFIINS
Chain of Beta-2 adrenergic receptor (Homo sapiens) (P07550 whole entry, looked up): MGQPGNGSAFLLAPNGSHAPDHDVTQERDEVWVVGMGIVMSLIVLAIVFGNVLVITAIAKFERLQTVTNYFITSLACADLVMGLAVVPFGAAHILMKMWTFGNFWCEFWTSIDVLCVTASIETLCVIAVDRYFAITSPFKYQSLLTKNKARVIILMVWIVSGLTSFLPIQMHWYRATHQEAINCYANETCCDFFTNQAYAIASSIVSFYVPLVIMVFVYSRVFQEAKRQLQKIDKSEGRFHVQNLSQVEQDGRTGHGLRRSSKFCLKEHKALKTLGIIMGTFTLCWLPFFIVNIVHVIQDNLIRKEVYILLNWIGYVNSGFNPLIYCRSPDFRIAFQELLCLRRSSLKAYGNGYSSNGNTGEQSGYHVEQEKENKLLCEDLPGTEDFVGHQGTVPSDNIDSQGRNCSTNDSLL
Chain of ATP-binding cassette sub-family B member 6 (Homo sapiens) (Q9NP58 whole entry, looked up): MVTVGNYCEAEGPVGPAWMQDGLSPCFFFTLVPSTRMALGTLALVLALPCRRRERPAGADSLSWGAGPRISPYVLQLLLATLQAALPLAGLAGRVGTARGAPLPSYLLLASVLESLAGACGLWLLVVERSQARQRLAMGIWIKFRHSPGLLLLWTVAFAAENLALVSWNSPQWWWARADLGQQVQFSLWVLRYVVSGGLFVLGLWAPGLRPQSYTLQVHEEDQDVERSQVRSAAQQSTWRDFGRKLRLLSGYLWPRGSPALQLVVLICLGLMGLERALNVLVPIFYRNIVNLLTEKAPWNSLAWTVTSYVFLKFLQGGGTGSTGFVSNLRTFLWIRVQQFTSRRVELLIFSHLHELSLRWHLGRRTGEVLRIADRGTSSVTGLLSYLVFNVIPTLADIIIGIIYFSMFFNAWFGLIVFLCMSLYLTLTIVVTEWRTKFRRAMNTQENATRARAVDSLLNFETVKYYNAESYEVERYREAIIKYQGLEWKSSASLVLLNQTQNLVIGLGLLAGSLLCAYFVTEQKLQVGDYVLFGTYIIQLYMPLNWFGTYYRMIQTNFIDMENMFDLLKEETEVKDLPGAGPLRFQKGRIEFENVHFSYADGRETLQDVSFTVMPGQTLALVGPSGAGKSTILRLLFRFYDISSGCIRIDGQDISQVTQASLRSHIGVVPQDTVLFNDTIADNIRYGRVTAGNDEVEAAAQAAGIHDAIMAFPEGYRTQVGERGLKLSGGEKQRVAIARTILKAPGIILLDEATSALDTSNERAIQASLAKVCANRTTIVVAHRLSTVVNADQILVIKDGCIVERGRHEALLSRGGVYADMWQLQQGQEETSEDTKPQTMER

Regarding `OCc1cnc[nH]1`, the percent of DMSO control GFP in assay [1] was 103% (inactive). In addition, the GFP response vs DMSO was 109% (inactive) in [2] and 101% (inactive) in [4]. The percent response of DMSO control in assay [3] was 98.9% (inactive). The GFP response, % of DMSO in assay [5] is 99.4% (inactive). The double positive events in assay [6] amounted to 62.2%. The vesicle binding response in assay [6] is 4490% (inactive). The inhibition in [7] was 11% (inactive); in assay [11], 3.29% (inactive); in assay [14], 0.1% (inactive); in assay [15], -0.3% (inactive); in assay [16], 1.2% (inactive); in assay [18], -11% (inactive). Further, the superoxide response (% of plate) in assay [8] was 104% (inactive). The aptamer binding inhibition in [9] was 0% (inactive). For the same compound, the response in assay [10] was -1.18% (inactive); in assay [12] it was 1.03% (inactive). The binding (% of control) in assay [13] was 97.4% (inactive). In [17], the efflux inhibition (fraction of control) is -0.01 (inactive). The differentiation response in assay [19] was -10.5% (inactive).

As to `O=c1[nH]c2ccccc2n1C1CCN(CCCC(c2ccc(F)cc2)c2ccc(F)cc2)CC1`, the percent of DMSO control GFP in assay [1] was 97.1% (inactive). The GFP response vs DMSO in assay [2] was 107% (inactive); in assay [4], 130% (inactive). In addition, the percent response of DMSO control in assay [3] was 103% (inactive). For the same compound, the GFP response, % of DMSO in assay [5] was 120% (inactive). This compound also gave a double positive events in [6] of 56.5%. Also, in assay [6], the vesicle binding response was 184% (inactive). For the same compound, the inhibition in [7] was 41.5% (inactive); in assay [11], -9.19% (inactive); in assay [14], -2.3% (inactive); in assay [15] it was -1.7% (inactive); in assay [16], -3% (inactive); in assay [18], 6% (inactive). In addition, the superoxide response (% of plate) in [8] is 88.4% (inactive). In assay [9], the aptamer binding inhibition was -13% (inactive). The response in assay [10] was 67.3% (active); in assay [12] it was 73.1% (active). For the same compound, in [13], the binding (% of control) was 114% (inactive). For the same compound, in assay [17], the efflux inhibition (fraction of control) is 0.12 (inactive). In addition, the differentiation response in assay [19] was 13.7% (inactive).

In the case of `c1ccc2c(c1)Nc1ccccc1S2`, the percent of DMSO control GFP in assay [1] is 92.8% (inactive). Also, the results for the GFP response vs DMSO in assay [2] and in assay [4] were 139% (inactive) and 81.4% (inactive), respectively. In [3], the percent response of DMSO control was 95.2% (inactive). In addition, the GFP response, % of DMSO in assay [5] is 84.7% (inactive). Further, in assay [6], the double positive events was determined as 61.9%. The vesicle binding response in [6] was 121% (inactive). The inhibition in [7] was 12.3% (inactive); in [11], 9.01% (inactive); in assay [14], -1.5% (inactive); in assay [15] it was 0.5% (inactive); in assay [16] it was -2.6% (inactive); in [18], 9% (inactive). Moreover, the superoxide response (% of plate) in assay [8] is 81.7% (inactive). Moreover, the aptamer binding inhibition in assay [9] was 2% (inactive). Also, the values for the response in assay [10] and in assay [12] were 1.66% (inactive) and -2.45% (inactive), respectively. Besides, the binding (% of control) in assay [13] is 100% (inactive). In addition, the efflux inhibition (fraction of control) in [17] is 0.27 (inactive). For the same compound, the differentiation response in [19] was 1.64% (inactive).

For the compound `CC(C)C(=O)Nc1ccc(S(=O)(=O)N2CC3CC(C2)c2cccc(=O)n2C3)cc1` (stereo not given), the percent of DMSO control GFP in [1] was 97.4% (inactive). Further, the GFP response vs DMSO was 95.2% (inactive) in assay [2] and 86.3% (inactive) in [4]. Also, in assay [3], the percent response of DMSO control was 104% (inactive). In assay [5], the GFP response, % of DMSO was 93.1% (inactive). The compound further yielded a double positive events in assay [6] of 58.5%. For the same compound, the vesicle binding response in [6] is 184% (inactive). In addition, the inhibition in [7] was -5.89% (inactive); in assay [11] it was 10.6% (inactive); in [14], 4.8% (inactive); in assay [15], 0.5% (inactive); in [16] it was 0.3% (inactive); in assay [18], 2% (inactive). The superoxide response (% of plate) in assay [8] is 106% (inactive). For the same compound, the aptamer binding inhibition in [9] is 3% (inactive). Further, the response in assay [10] was -5.34% (inactive); in assay [12], -0.52% (inactive). In addition, the binding (% of control) in assay [13] was 100% (inactive). In addition, the efflux inhibition (fraction of control) in assay [17] is -0.24 (inactive). In assay [19], the differentiation response is 13.6% (inactive).
